Test results taken from PubChem BioAssay.
A number with no mark means an inactive call. For some of these results: Results with a measured potency or affinity are listed apart. Activity calls are given as the source filed them. Unless noted, how the calls were made is not given here.

What was measured:
[1] = antimalarial activity against Dd2 strain (AID 2302;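 active means growth inhibition above 50% at the single 2 µM test dose, taken to imply half-maximal potency below 2 µM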;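 further: 0% = DMSO untreated growth and 100% = chloroquine plus artemisinin killed control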); conditions: P. falciparum Dd2 in RBCs, LDH growth readout, 72 h; at 2 µM; active compounds read high
[2] = HepG2 cytotoxicity, primary screen, cytotoxicity control for P. falciparum antimalarial project, cell-based, ATP luminescence (AID 2303;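 active means inhibition above 50%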;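 further: 0% = DMSO wells and 100% = digitonin-killed cells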); conditions: HepG2 viability, 24-48 h, at 10 µM, active compounds read high
[3] = target: L-lactate dehydrogenase (Plasmodium falciparum (isolate CDC / Honduras)) (UniProt Q27743); experiment: PfLDH activity inhibition – cell lysate, 3D7 strain, counter-screen for P. falciparum growth inhibition project (AID 2304);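 further: 0% = vehicle and 100% = reference inhibitor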; conditions: P. falciparum 3D7 crude extract, LDH APAD/NBT absorbance; at 2 µM; active compounds read high
Chain of L-lactate dehydrogenase (Plasmodium falciparum (isolate CDC / Honduras)) (Q27743 whole entry, looked up): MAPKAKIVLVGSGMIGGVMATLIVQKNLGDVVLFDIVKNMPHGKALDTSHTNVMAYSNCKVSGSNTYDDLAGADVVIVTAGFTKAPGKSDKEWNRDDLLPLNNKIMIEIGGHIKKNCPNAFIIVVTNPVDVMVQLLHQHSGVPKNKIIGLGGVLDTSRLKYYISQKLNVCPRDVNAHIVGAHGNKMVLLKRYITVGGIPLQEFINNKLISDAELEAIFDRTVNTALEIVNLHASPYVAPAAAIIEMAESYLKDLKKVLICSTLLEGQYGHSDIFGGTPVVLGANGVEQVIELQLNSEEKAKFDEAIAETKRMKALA

[4] = inhibition of 3D7 malaria parasite growth – strain 3D7 (AID 2306);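 further: 0% = DMSO wells and 100% = chloroquine plus artemisinin control wells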; conditions: P. falciparum 3D7 erythrocytic growth, LDH absorbance, 72 h; at 2 µM; active compounds read high
[5] = target: Calcium-dependent protein kinase 1 (Plasmodium falciparum (isolate 3D7)) (UniProt P62344); experiment: PfCDPK1 kinase inhibitors, biochemical, TCAMS library (AID 1159585; cut-off not given, nearly all actives have IC50 up to about 0.98 µM;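 further: inhibitors leave more ATP so luminescence rises with inhibition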); conditions: recombinant PfCDPK1, Kinase-Glo ATP depletion luminescence
Chain of Calcium-dependent protein kinase 1 (Plasmodium falciparum (isolate 3D7)) (P62344 whole entry, looked up): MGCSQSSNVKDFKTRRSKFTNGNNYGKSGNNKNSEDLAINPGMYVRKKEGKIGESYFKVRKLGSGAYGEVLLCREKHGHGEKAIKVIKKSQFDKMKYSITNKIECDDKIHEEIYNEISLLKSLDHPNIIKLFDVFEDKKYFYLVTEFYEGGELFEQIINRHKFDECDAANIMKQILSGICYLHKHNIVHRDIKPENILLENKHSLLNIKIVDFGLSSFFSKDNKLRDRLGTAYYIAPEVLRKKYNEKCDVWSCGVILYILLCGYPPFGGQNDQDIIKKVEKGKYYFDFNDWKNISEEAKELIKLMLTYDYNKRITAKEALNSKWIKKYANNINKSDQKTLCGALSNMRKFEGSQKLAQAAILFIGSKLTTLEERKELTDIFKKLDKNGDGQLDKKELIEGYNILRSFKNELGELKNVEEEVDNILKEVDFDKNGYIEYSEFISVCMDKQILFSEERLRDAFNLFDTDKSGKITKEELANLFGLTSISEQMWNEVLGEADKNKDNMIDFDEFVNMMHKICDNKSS

[6] = target: Plasmodium falciparum protein kinase 6 (PK6, PF3D7_1337100) (UniProt Q8IDW1); experiment: PfPK6 kinase inhibitors, biochemical, TCAMS library (AID 1159586); conditions: recombinant PfPK6, Kinase-Glo ATP depletion luminescence
Chain of Plasmodium falciparum protein kinase 6 (PK6, PF3D7_1337100) (Q8IDW1 1-305): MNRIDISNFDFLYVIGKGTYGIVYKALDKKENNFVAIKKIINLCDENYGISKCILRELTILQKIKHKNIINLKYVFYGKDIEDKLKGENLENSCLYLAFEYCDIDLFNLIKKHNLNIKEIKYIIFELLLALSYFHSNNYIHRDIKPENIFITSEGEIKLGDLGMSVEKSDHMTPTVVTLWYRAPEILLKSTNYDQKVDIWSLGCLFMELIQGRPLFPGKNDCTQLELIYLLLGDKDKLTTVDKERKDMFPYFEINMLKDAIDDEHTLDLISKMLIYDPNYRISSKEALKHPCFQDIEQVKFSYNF

[7] = target: Protein kinase 7 (PK7), Plasmodium falciparum 3D7 (PF3D7_0213400) (UniProt Q7YTF7); experiment: inhibition of Plasmodium PK7 catalytic activity – biochemical, TCAMS antimalarial set, Kinase-Glo luminescence (AID 1159587); conditions: recombinant PfPK7, Kinase-Glo ATP depletion luminescence
Chain of Protein kinase 7 (PK7), Plasmodium falciparum 3D7 (PF3D7_0213400) (Q7YTF7 1-343): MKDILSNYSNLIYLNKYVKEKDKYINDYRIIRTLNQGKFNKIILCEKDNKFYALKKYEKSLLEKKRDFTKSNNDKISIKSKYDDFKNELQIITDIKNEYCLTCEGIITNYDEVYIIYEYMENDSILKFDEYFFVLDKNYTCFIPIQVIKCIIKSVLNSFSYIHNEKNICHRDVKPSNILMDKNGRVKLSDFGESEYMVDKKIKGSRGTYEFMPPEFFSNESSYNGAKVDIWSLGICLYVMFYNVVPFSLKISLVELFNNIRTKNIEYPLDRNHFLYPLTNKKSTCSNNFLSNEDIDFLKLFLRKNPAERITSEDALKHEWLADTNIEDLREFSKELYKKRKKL

[8] = target: Calcium-dependent protein kinase 4 (Plasmodium falciparum (isolate 3D7)) (UniProt Q8IBS5); experiment: PfCDPK4 kinase inhibitors, biochemical, TCAMS library (AID 1159588; cut-off not given, nearly all actives have IC50 up to about 0.91 µM); conditions: recombinant PfCDPK4, Kinase-Glo ATP depletion luminescence
Chain of Calcium-dependent protein kinase 4 (Plasmodium falciparum (isolate 3D7)) (Q8IBS5 whole entry, looked up): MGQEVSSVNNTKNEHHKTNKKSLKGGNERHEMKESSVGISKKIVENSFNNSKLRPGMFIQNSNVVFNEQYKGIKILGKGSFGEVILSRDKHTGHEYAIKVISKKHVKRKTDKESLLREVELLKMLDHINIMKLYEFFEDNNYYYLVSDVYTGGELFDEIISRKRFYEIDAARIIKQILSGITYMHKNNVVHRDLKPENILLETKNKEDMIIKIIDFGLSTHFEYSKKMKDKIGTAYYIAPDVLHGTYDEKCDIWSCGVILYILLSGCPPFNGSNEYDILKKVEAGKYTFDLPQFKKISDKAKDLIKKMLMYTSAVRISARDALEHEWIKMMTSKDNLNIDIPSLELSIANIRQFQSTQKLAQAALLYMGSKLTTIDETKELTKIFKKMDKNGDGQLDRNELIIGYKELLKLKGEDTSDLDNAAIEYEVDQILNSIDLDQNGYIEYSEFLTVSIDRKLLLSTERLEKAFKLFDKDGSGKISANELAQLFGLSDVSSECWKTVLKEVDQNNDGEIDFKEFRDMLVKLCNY

Row | Compound | growth inhibition [1] | inhibition [2] [%] | inhibition [3] [%] | growth inhibition [4] | outcome [5] | outcome [6] | outcome [7] | outcome [8]
1 | CC(=O)c1c[nH]c2ccc(/C=C/C(=O)NC3CCC(CCN4CCc5ccc(C#N)cc5CC4)CC3)cc12 (stereo not given) | 98% (active) | 11 | 9 | 101% (active) | inactive | inactive | inactive | inactive
2 | O=S(=O)(NCCN1CCCC1)c1ccc(-c2ccc(CNCc3ccsc3)cc2)s1 | 40% | 31 | 7 | 99% (active) | inactive | inactive | inactive | inactive
3 | O=C(Nc1ccc(-c2nc3ccccc3[nH]2)cc1)c1ccc(S(=O)(=O)N2CCCCCC2)cc1 | 21% | 8 | -6 | 97% (active) | inactive | inactive | inactive | inactive
4 | CCn1c(-c2nonc2N)nc2c(C#CC(C)(C)O)ncc(OCCNCCc3ccc(OC)cc3)c21 | 44% | 4 | -7 | 91% (active) | inactive | inactive | inactive | inactive
5 | Cc1cc(NC(=O)Nc2ccc3nccc(N4CCN(C)CC4)c3c2)ccc1Br | 100% (active) | 31 | -2 | 101% (active) | inactive | inactive | inactive | inactive
6 | O=S(=O)(NCCN1CCCC1)c1ccc(-c2cccc(CNC3Cc4ccccc4C3)c2)cc1F | 62% (active) | 41 | -1 | 98% (active) | inactive | inactive | inactive | inactive
7 | CCC1(CC)CN(c2ccccc2)c2ccc(O)cc2S(=O)(=O)C1CC(C)C (stereo not given) | 89% (active) | -7 | 2 | 96% (active) | inactive | inactive | inactive | inactive
8 | COC(=O)c1cc2cccc(NC[C@@H](C)NC[C@H](O)c3cccc(Cl)c3)c2[nH]1 | 99% (active) | -8 | -3 | 98% (active) | inactive | inactive | inactive | inactive
9 | CN(C)c1ccc(C=C2SC(=O)NC2=Nc2ccccc2)cc1 | 96% (active) | 42 | 6 | 97% (active) | inactive | inactive | inactive | inactive
10 | NOCCCCOc1cc(Cl)c(Cl)cc1Cl | 5% | 6 | -2 | 92% (active) | inactive | inactive | inactive | inactive
11 | S=C(Nc1cccc(Cl)c1)NC1CCN(c2ccnc3cc(Cl)ccc23)C1 (stereo not given) | 89% (active) | 16 | -3 | 100% (active) | inactive | inactive | inactive | inactive
12 | CCNc1cc(C(=O)N[C@@H](Cc2ccccc2Cl)[C@H](O)CNC2CCCCC2)cc(N2CCCCS2(=O)=O)c1 | 97% (active) | 6 | 0 | 99% (active) | inactive | inactive | inactive | inactive
13 | CCOC(=O)c1ccc(NC(=O)Nc2cccc(-c3ccc(-c4nc5c(C)cccc5[nH]4)s3)c2)cc1 | 99% (active) | 44 | 4 | 100% (active) | inactive | inactive | inactive | inactive
14 | Cc1cc(N[C@@H](Cc2ccccc2)C(=O)NCc2cccs2)nc(NCCc2ccccc2)n1 | 61% (active) | 6 | -1 | 92% (active) | inactive | inactive | inactive | inactive
15 | CCCC(CNCc1cccc(SC(F)(F)F)c1)CNc1cc(=O)c2ccccc2[nH]1 (stereo not given) | 87% (active) | 5 | 5 | 101% (active) | inactive | inactive | inactive | inactive
16 | CNC(=O)COc1cc(C)c(C2CCN(CCCCNC(=O)c3ccc(-c4ccc(C(F)(F)F)cc4)cc3)CC2)cc1C | 72% (active) | 38 | 4 | 100% (active) | inactive | inactive | inactive | inactive
17 | CCOc1ccc(NC(=O)c2ccc(NCCCN3CC(C)CC(C)C3)c([N+](=O)[O-])c2)cc1 (stereo not given) | 60% (active) | 3 | -4 | 101% (active) | inactive | inactive | inactive | inactive
18 | O=C(/C=C/c1ccc(Cl)cc1)NCCCCCN1CCC(c2c[nH]c3ccccc23)CC1 | 15% | 42 | 7 | 99% (active) | inactive | inactive | inactive | inactive
19 | FC(F)(F)c1ccc2nccc(NN=CC=Cc3ccccc3)c2c1 | 9% | -4 | -1 | 82% (active) | inactive | inactive | inactive | inactive
20 | CS(=O)(=O)NCCCNCc1ccc(-c2ccc(-c3nc4ccc(C(F)(F)F)cc4[nH]3)cc2)cc1 | 83% (active) | 25 | 1 | 100% (active) | inactive | inactive | inactive | inactive
